Tat export inh = E. coli Tat export inhibitors, primary screen, MC4100, TorA-mCherry reporter, fluorescence, single point | inhibition, % at 10 µM | 340,000 compounds, 0.036% hits;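 active = mean replicate inhibition at least 50% and at least half of replicates individually reaching 50%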;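 also: exported cargo escapes ClpAP degradation while cytoplasmic cargo is degraded and loses fluorescence; 0% = median of neutral control wells and 100% = median of NaSCN control wells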
E coli growth-1 = E. coli growth inhibition, primary screen, OD600; Escherichia coli growth, 23 h; active compounds read low; OD600 absorbance (test concentration not listed); 330,000 compounds, 0.21% hits; AID 1053175, 2014;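 active = OD600 absorbance below the run mean of sample wells minus 3.6 SD, in any replicate, cut at about 0.56 in these data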
phage Ecoli inh = growth loss of phage-infected E. coli, primary screen, RecBCD inhibitor project, absorbance, with phage, HTS; AID 651602, 2012; inhibition, % at 11.9 µM; 360,000 compounds, 0.26% hits; in the data active = inhibition above about 11%
AddAB inh = growth inhibition of E. coli expressing H. pylori AddAB, primary screen, AddAB inhibitor project, absorbance | 330,000 compounds, 0.29% hits | inhibition, % at 11.9 µM; in the data active = inhibition above about 12%;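 also: 0% = vehicle wells of infected cells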
E coli growth-2 = E. coli V3065 growth inhibition, primary screen, counter-screen for AddAB inhibitor project, absorbance, OD600; 330,000 compounds, 0.27% hits; 18 h; inhibition, % at 11.9 µM; AID 449728, 2010;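 active = inhibition above the campaign's mean inhibition across all tested compounds plus 3 SD, cut at about 9.9% in these data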;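 also: uninfected addAB+ strain grown without phage in ampicillin broth; 0% = DMSO wells and 100% = ciprofloxacin 0.95 µg/ml wells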
Active calls of the source: *; / = no result given. An excerpt weighted towards active compounds, which were near 0.51% of everything screened.

SMILES	Tat export inh	E coli growth-1	phage Ecoli inh	AddAB inh	E coli growth-2
CCCCCCCCCCCCCCCC(=O)OC(CC(=O)O)C[N+](C)(C)C (stereo unspecified)	54*	0.64	2	-2	-2
O=C(NC(=S)NNC(=O)c1cnccn1)c1ccc(F)cc1	5	0.41*	3	5	3
O=C(Nc1nnc(-c2ccco2)o1)c1ccc(Cl)cc1	2	0.44*	-2	9	3
Nc1nc(Nc2ccc(Cl)cc2)nc2ccccc12	-8	0.35*	3	1	2
O=[N+]([O-])c1nn(-c2ccc3c(c2)OCCO3)n(O)c1=NCCCO	-2	0.6	8	10	14*
CCCCN(C)CCOc1ccccc1OCC	0	0.065*	2	0	-3
CC(C(=O)CC(=O)OC(C)(C)C)C(O)c1ccc(C(F)(F)F)cc1 (stereo unspecified)	/	0.71	/	/	/
CCc1ccc2c(COC(=O)C3CC(=O)N(CCc4ccccc4)C3)cc(=O)oc2c1 (stereo unspecified)	63*	0.68	2	/	/
COc1cccc(C=NNC(=O)C(=O)NN=Cc2cccc(OC)c2O)c1O	/	0.71	/	/	/
COC(=O)C1C(O)C(C)C(O)C(C)(O)/C=C\C=C(/C)C(=O)Nc2c(C)c(OC(C)=O)c3c(c2O)C(=O)C(C)=C2OCOC(=C23)/C(C)=C/C(C)(O)C(O)C(C)C1O (stereo unspecified)	65*	/	8	0	-2
CNS(=O)(=O)c1ccc(NC(=O)Nc2cccc(F)c2)cc1	-7	0.51*	5	10	7
Cc1cccc(-c2nnc(NC(=O)c3ccc(Cl)cc3)o2)c1	-1	0.52*	-2	3	-1
CN1CCC(NCCC(c2ccc(F)cc2)c2ccc(Cl)cc2)CC1 (stereo unspecified)	3	0.51*	1	/	/
Cc1ccc(-n2[nH]c(C)c(C=Nc3ccc(S(=O)(=O)Nc4nccs4)cc3)c2=O)cc1	/	0.66	/	13*	9
NCCC(=O)NCCc1cnc[nH]1	-7	0.68	2	-1	1
O=C1C=C(c2ccc(-c3ccccc3)c(F)c2)CC(c2ccc(Cl)cc2)C1 (stereo unspecified)	/	0.73	/	/	/
COC(=O)[C@@]12CCCN1C(c1ccc(-c3ccccc3)c(OC)c1)C1C(=O)N(C)C(=O)C12 (stereo partly specified)	/	0.66	/	/	/
O=C(Cn1c(CO)nc2ccccc21)NCCc1ccc(F)cc1	2	0.69	4	10	10*
O=[N+]([O-])c1ccc(C=NN=Cc2ccc([N+](=O)[O-])o2)o1	/	0.56	/	/	/
NC(N)=NN=Cc1ccc(OCc2ccccc2Cl)cc1	/	0.044*	/	/	/
CCC(=O)Nc1sc(Cc2ccc3c(c2)OCO3)c(C)c1C(N)=O	-3	0.66	0	0	-2
COC(=O)c1ccc(NC(=O)Nc2ccc(F)cc2F)cc1	-1	0.71	7	5	0
Cc1cc(NC(=O)Nc2cccc([N+](=O)[O-])c2)no1	6	0.68	2	4	2
O=C(Nc1ccccc1)C1=CC(c2ccc(Br)cc2)CC(OCc2ccc(CO)cc2)O1 (stereo unspecified)	/	0.73	/	/	/
O=C(O)c1ccccc1O	11	0.7	4	3	1
COC(=O)C1CC2CCC(O)CC2N1Cc1ccc(OC)cc1 (stereo unspecified)	/	0.68	/	/	/
CCC(C)C1COCCS(=O)(=O)N1Cc1ccc(Cl)cc1Cl (stereo unspecified)	/	0.69	/	/	/
CCN1C(=O)C2C(c3ccc(C)cc3)N3C(=O)N(c4ccc(C)cc4)C(=O)[C@@]3(CC)C2C1=O (stereo partly specified)	/	0.71	/	/	/
O=[N+]([O-])c1cccc(/C=C/c2nc[nH]c2[N+](=O)[O-])c1	5	0.69	1	10	11*
O=C(Nc1ccc(Cl)c(Cl)c1)Nc1ccccc1O	12	0.46*	7	4	5
